Source: article PMC7862700, “An all-to-all approach to the identification of sequence-specific readers for epigenetic DNA modifications on cytosine”

Tests used:
Experiment in all cases: DAPPL (digital affinity profiling via proximity ligation, sequencing); 10 mM Tris-HCl pH 7.5, 50 mM NaCl, 1 mM DTT, 4% glycerol, room temperature, 30 min; GST-TFs on glutathione beads, 16-mer random dsDNA library, 0.1% formaldehyde crosslink after washing; high values mean tight binding
FLI1 = molecular target: T1, FLI1 (Homo sapiens, UniProt Q01543 1-452); conditions: protein: recombinant; tags: N-terminal GST; dsDNA, one strand shown
T1 sequence: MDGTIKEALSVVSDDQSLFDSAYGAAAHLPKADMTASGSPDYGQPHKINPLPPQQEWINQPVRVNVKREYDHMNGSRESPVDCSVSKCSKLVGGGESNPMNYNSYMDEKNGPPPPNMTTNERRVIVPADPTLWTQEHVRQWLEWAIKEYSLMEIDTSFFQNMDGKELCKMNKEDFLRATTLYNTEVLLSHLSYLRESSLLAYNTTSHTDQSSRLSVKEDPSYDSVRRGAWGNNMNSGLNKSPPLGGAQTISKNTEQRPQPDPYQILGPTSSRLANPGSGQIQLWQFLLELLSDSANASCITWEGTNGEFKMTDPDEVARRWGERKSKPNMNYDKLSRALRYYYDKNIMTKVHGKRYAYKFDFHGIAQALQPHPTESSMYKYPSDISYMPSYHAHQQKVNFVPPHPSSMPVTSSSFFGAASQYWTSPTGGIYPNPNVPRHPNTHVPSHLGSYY
In short: (§1)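 In yeast, human transcription factors were expressed with a GST fusion, then pulled down on glutathione beads and given DNA barcodes. Pooled with a tag-only sample, they were exposed to 200 nmole of a 16-mer random double-stranded DNA library (Tris/NaCl/DTT/glycerol buffer, room temperature, 30 min), washed, crosslinked with 0.1% formaldehyde, proximity-ligated using BsaI/T4 ligase for 1 h at 37 °C, PCR-amplified and read on an Illumina NextSeq500. Each hexamer's frequency of reads for a factor, divided by the matching frequency for the tag-only sample, gives the binding signal.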

ELK1 = molecular target: T2, ELK1 (Homo sapiens, UniProt P19419 1-428); conditions: protein: recombinant; tags: N-terminal GST; dsDNA, one strand shown
T2 sequence: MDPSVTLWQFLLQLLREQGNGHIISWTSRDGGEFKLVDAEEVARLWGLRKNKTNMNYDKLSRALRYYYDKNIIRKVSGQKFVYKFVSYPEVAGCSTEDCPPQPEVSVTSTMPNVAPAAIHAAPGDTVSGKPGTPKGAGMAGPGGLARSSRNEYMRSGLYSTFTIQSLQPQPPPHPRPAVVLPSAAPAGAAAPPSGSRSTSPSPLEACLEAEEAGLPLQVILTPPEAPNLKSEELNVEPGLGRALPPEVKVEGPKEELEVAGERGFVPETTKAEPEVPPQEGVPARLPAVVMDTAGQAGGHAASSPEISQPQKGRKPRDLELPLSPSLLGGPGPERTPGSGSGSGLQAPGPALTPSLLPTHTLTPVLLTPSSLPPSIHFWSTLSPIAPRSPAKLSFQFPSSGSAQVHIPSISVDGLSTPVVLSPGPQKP
In short: as §1

GABPA = molecular target: T3, GABPA (Homo sapiens, UniProt Q06546 1-454); conditions: protein: recombinant; tags: N-terminal GST; dsDNA, one strand shown
T3 sequence: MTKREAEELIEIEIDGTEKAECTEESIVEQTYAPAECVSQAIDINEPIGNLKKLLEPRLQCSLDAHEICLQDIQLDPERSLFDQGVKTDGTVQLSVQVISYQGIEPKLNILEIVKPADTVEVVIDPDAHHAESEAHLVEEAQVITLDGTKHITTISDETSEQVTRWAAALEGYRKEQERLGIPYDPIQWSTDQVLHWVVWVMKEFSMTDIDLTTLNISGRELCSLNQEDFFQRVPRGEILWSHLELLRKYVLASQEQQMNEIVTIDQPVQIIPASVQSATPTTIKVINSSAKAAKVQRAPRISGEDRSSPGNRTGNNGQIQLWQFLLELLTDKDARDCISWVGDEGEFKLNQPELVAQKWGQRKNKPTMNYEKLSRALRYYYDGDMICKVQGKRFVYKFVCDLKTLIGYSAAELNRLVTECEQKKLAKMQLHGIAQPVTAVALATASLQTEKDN
In short: as §1

ERG = molecular target: T4, ERG (Homo sapiens, UniProt P11308 1-479); conditions: protein: recombinant; tags: N-terminal GST; dsDNA, one strand shown
T4 sequence: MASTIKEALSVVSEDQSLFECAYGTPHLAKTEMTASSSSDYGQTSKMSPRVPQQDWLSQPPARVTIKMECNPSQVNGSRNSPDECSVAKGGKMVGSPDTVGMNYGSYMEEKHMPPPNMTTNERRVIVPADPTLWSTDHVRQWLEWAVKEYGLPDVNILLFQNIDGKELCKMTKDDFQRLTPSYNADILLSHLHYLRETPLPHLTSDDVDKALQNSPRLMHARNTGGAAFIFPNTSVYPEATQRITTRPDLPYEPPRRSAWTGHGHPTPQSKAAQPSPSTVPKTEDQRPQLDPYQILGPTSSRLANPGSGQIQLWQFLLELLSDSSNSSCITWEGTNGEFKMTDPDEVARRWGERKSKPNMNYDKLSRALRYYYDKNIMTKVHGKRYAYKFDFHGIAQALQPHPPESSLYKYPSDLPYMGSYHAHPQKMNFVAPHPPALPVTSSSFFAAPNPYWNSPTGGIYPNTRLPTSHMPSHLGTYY
In short: as §1

ELF1 = ELF1 (Homo sapiens, UniProt P32519 1-619); conditions: protein: recombinant; tags: N-terminal GST; dsDNA, one strand shown
Sequence of ELF1 (P32519 whole entry): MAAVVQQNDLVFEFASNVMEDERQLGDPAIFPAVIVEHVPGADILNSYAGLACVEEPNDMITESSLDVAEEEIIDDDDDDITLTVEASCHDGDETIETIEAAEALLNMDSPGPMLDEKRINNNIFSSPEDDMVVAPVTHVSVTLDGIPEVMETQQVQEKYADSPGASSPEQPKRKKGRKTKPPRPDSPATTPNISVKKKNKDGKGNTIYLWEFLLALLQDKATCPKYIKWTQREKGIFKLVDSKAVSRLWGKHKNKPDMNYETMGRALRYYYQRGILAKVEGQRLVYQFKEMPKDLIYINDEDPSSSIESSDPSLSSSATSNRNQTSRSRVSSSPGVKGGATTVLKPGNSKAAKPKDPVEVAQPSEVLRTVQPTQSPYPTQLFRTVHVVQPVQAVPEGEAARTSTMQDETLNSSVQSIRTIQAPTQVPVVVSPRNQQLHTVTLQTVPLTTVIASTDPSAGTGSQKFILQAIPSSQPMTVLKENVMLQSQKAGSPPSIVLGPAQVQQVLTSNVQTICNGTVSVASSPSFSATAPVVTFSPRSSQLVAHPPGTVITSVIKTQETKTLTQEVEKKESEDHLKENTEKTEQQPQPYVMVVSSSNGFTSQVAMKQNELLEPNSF
In short: as §1

EHF = molecular target: T5, EHF (Homo sapiens, UniProt Q9NZC4 1-300); conditions: protein: recombinant; tags: N-terminal GST; dsDNA, one strand shown
T5 sequence: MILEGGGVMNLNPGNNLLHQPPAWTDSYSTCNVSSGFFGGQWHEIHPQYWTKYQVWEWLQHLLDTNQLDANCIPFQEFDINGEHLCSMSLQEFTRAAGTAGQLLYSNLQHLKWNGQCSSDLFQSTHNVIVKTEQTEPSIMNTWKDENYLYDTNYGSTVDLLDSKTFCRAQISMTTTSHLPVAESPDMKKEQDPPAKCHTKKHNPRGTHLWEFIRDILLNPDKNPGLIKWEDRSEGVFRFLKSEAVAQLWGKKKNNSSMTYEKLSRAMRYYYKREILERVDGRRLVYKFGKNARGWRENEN
In short: as §1

SPI1 = SPI1 (Homo sapiens, UniProt P17947 1-270); conditions: protein: recombinant; tags: N-terminal GST; dsDNA, one strand shown
In short: as §1

SPIB = SPIB (Homo sapiens, UniProt Q01892 1-262); conditions: protein: recombinant; tags: N-terminal GST; dsDNA, one strand shown
Sequence of SPIB (Q01892 whole entry): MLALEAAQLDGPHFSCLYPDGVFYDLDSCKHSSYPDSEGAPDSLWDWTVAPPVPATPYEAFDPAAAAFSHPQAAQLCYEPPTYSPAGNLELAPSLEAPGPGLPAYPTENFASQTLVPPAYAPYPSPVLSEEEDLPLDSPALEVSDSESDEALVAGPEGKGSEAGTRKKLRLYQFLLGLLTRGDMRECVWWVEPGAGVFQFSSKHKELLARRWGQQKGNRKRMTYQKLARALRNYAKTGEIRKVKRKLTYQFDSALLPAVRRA
In short: as §1

ELK3 = molecular target: T6, ELK3 (Homo sapiens, UniProt P41970 1-407); conditions: protein: recombinant; tags: N-terminal GST; dsDNA, one strand shown
T6 sequence: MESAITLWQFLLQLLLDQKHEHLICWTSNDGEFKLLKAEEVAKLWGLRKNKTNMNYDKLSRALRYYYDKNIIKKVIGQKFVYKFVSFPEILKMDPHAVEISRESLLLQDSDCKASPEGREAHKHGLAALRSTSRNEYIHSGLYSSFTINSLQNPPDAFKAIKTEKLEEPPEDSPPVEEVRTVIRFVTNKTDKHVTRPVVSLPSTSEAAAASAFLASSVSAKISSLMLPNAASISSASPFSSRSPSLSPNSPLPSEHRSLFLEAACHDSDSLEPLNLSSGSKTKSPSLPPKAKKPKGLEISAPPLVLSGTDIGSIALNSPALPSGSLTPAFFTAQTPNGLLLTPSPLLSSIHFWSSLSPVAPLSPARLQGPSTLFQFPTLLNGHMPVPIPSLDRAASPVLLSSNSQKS
In short: as §1

FEV = molecular target: T7, FEV (Homo sapiens, UniProt Q99581 1-238); conditions: protein: recombinant; tags: N-terminal GST; dsDNA, one strand shown
T7 sequence: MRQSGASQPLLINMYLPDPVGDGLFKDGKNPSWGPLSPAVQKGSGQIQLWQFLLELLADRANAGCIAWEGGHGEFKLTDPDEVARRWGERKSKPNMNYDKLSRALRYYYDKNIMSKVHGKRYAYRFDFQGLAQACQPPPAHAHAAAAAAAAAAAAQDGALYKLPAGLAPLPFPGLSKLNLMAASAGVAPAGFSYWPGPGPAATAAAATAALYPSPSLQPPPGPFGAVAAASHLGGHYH
In short: as §1

ETV5 = ETV5 (Homo sapiens, UniProt P41161 1-510); conditions: protein: recombinant; tags: N-terminal GST; dsDNA, one strand shown
Sequence of ETV5 (P41161 whole entry): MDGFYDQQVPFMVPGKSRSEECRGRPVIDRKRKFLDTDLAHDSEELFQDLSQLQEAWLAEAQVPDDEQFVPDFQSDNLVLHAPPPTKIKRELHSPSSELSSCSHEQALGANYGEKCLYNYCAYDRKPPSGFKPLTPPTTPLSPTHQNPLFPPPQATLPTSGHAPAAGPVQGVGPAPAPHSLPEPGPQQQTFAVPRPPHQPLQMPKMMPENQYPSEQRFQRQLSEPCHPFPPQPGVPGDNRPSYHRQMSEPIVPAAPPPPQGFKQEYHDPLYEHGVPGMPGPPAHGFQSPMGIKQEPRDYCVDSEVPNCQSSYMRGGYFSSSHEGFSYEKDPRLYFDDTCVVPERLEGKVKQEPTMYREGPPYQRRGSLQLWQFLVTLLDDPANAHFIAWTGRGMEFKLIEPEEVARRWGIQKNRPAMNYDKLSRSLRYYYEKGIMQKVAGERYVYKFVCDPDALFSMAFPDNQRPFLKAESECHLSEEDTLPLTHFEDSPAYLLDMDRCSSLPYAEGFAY
In short: as §1

HSF1 = HSF1 (Homo sapiens, UniProt Q00613 1-529); conditions: protein: recombinant; tags: N-terminal GST; chain copies: 3; dsDNA, one strand shown
Sequence of HSF1 (Q00613 whole entry): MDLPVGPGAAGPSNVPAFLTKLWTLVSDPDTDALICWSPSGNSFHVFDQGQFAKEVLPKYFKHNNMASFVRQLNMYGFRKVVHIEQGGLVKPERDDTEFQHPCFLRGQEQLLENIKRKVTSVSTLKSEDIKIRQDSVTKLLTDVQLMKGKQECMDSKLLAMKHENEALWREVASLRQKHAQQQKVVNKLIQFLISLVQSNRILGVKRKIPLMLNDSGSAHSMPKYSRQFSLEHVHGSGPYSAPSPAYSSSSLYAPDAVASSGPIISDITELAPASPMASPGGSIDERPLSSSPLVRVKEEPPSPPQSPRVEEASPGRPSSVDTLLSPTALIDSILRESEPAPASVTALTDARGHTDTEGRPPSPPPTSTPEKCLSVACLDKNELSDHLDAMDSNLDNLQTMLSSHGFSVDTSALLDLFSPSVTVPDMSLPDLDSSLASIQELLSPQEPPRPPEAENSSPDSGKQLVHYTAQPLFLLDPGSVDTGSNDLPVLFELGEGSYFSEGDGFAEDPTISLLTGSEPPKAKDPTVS
In short: as §1

SPIC = molecular target: T8, SPIC (Homo sapiens, UniProt Q8N5J4 1-248); conditions: protein: recombinant; tags: N-terminal GST; dsDNA, one strand shown
T8 sequence: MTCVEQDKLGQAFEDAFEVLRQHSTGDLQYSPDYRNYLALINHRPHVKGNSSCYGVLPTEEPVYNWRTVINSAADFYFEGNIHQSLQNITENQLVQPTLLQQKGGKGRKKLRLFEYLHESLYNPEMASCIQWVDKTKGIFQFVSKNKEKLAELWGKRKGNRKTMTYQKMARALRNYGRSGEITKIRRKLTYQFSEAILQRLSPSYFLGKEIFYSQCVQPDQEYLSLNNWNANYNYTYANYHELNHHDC
In short: as §1

ELF4 = ELF4 (Homo sapiens, UniProt Q99607 1-663); conditions: protein: recombinant; tags: N-terminal GST; dsDNA, one strand shown
Sequence of ELF4 (Q99607 whole entry): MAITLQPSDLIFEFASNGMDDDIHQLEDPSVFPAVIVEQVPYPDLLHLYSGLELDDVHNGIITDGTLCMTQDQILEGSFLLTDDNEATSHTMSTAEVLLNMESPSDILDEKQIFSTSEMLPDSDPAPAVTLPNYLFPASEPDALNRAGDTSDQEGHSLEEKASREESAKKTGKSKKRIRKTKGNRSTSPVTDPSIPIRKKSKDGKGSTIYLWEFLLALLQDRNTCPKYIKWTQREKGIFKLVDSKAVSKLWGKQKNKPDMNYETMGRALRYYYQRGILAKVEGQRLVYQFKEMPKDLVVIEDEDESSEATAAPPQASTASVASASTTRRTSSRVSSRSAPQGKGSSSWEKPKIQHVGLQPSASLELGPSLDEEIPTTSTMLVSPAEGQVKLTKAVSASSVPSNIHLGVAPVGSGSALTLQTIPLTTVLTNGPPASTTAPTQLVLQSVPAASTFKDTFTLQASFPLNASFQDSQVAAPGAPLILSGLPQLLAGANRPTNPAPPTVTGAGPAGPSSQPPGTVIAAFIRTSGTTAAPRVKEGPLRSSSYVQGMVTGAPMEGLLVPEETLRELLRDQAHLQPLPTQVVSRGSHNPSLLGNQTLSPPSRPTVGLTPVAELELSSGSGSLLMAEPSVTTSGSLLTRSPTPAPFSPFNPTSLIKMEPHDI
In short: as §1

ELK4 = molecular target: T9, ELK4 (Homo sapiens, UniProt P28324-2 1-405); conditions: protein: recombinant; tags: N-terminal GST; dsDNA, one strand shown
T9 sequence: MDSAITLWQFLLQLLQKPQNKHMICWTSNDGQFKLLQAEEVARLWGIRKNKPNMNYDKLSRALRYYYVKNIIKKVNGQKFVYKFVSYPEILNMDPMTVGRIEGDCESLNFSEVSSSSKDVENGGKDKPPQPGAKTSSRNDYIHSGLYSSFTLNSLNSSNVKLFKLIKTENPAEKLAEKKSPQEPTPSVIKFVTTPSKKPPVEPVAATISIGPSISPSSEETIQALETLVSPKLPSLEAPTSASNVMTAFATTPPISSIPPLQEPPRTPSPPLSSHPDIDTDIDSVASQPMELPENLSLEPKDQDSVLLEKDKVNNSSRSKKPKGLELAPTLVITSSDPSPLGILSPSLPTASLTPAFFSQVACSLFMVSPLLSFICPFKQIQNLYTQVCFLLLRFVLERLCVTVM
In short: as §1

ETV2 = molecular target: T10, ETV2 (Homo sapiens, UniProt O00321 1-342); conditions: protein: recombinant; tags: N-terminal GST; dsDNA, one strand shown
T10 sequence: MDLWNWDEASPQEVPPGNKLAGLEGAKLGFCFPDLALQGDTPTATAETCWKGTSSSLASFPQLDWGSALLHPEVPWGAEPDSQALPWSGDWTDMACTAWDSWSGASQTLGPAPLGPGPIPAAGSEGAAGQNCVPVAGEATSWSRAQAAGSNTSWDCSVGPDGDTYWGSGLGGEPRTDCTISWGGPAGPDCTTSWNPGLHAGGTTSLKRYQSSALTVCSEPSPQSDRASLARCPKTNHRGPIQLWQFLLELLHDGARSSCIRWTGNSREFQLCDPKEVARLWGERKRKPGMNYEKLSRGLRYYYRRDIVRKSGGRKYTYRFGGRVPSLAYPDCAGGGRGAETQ
In short: as §1

ELF3 = molecular target: T11, ELF3 (Homo sapiens, UniProt P78545 1-371); conditions: protein: recombinant; tags: N-terminal GST; dsDNA, one strand shown
T11 sequence: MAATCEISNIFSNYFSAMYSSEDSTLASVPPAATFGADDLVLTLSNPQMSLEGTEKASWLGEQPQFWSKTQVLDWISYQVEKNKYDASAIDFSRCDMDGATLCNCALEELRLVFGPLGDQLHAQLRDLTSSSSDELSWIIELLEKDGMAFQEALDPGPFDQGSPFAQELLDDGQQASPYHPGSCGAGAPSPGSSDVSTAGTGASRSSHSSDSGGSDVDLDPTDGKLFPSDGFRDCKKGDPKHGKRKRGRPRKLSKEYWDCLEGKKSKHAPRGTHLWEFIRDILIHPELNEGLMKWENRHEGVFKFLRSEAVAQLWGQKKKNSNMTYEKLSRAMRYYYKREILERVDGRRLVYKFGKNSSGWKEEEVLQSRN
In short: as §1

CRX = CRX (Homo sapiens, UniProt O43186 1-299); conditions: protein: recombinant; tags: N-terminal GST; dsDNA, one strand shown
Sequence of CRX (O43186 whole entry): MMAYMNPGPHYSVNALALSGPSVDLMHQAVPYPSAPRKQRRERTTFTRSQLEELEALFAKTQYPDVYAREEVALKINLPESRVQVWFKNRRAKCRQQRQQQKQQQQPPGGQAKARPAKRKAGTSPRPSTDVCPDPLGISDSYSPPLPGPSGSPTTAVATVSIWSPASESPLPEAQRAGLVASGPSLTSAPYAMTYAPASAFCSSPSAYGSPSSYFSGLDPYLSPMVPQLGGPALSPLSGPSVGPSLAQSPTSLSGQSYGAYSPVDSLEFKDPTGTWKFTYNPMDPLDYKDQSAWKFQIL
In short: as §1

ETV1 = ETV1 (Homo sapiens, UniProt P50549 1-477); conditions: protein: recombinant; tags: N-terminal GST; dsDNA, one strand shown
Sequence of ETV1 (P50549 whole entry): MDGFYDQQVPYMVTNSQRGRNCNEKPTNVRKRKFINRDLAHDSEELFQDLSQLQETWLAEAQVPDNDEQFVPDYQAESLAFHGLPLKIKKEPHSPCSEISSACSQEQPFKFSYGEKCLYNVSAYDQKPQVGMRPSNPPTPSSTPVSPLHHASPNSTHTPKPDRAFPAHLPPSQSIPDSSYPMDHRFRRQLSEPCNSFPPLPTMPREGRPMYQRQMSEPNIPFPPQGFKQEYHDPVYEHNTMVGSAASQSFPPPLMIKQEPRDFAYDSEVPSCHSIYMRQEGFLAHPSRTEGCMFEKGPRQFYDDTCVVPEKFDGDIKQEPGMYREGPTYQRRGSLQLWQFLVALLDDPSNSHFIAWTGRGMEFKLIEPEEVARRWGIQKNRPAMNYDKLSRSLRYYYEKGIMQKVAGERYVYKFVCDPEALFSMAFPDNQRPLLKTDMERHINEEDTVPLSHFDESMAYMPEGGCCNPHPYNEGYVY
In short: as §1

ATCATC
binding signal (FLI1): 1.17 fold enrichment (6-mer frequency, TF over GST control)
binding signal (ELK1): 1.2 fold enrichment (6-mer frequency, TF over GST control)
binding signal (GABPA): 1.19 fold enrichment (6-mer frequency, TF over GST control)
binding signal (ERG): 1.17 fold enrichment (6-mer frequency, TF over GST control)
binding signal (ELF1): 1.25 fold enrichment (6-mer frequency, TF over GST control)
binding signal (EHF): 1.25 fold enrichment (6-mer frequency, TF over GST control)
binding signal (SPI1): 1.14 fold enrichment (6-mer frequency, TF over GST control)
binding signal (SPIB): 1.19 fold enrichment (6-mer frequency, TF over GST control)
binding signal (ELK3): 1.08 fold enrichment (6-mer frequency, TF over GST control)
binding signal (FEV): 1.11 fold enrichment (6-mer frequency, TF over GST control)
binding signal (ETV5): 1.1 fold enrichment (6-mer frequency, TF over GST control)
binding signal (HSF1): 1.4 fold enrichment (6-mer frequency, TF over GST control)
binding signal (SPIC): 1.24 fold enrichment (6-mer frequency, TF over GST control)
binding signal (ELF4): 1.17 fold enrichment (6-mer frequency, TF over GST control)
binding signal (ELK4): 1.31 fold enrichment (6-mer frequency, TF over GST control)
binding signal (ETV2): 1.21 fold enrichment (6-mer frequency, TF over GST control)
binding signal (ELF3): 1.26 fold enrichment (6-mer frequency, TF over GST control)
binding signal (CRX): 1.56 fold enrichment (6-mer frequency, TF over GST control)
binding signal (ETV1): 1.12 fold enrichment (6-mer frequency, TF over GST control)
